DT40 TDP1 CPT: growth inhibition of DT40 Tdp1-/-;hTDP1 cells with camptothecin (screen for TDP1 inhibitors) | chicken DT40 Tdp1-/-;hTDP1 cells + 20 nM CPT, ATP luminescence, 48 h | Potency, µM (titrated, usually from 46.2 µM), for the others: top-dose activity change, negative = growth inhibition, most hits filed as inhibitors | actives 12% (n = 420,000) | AID 686979; note: nearly all actives have a fitted effect of over 55% in size
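Chicken DT40 Tdp1-/- cells complemented with human TDP1, 400 cells/well, exposed to compounds plus 20 nM camptothecin for at least 48 h at 37 C; viability read as ATP content by CellTiter-Glo luminescence.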
ELG1 DNA repair: blocks ELG1-dependent DNA repair in HEK293T cells | Potency, µM (titrated, usually from 46.1 µM), for the others: at the top dose activity change, negative = inhibition, usual class: inhibitors | actives 2.3% (n = 330,000) | HEK293T ELG1-luciferase reporter, luminescence, 16 h; DNA damage induced by 5-fluorouridine; note: nearly all actives have a fitted effect of over 55% in size
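HEK293T cells expressing luciferase-tagged ELG1 (2,000/well) received 5-Fluorouridine plus compound or DMSO for 16 hr at 37 °C. Luciferase was read by ONE-Glo luminescence after 30 min at room temperature.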
DT40 TDP1 no CPT: qHTS for Inhibitors of human tyrosyl-DNA phosphodiesterase 1 (TDP1): qHTS in cells in absence of CPT. actives 15% (n = 420,000). DT40 Tdp1-/- hTDP1 cells, no CPT, ATP luminescence, 48 h. Potency, µM (highest dose often 46.2 µM), without a hit: at the highest dose activity change, negative = growth inhibition, actives largely listed as inhibitors; note: nearly all actives have a fitted effect of over 55% in size
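No-CPT arm: Tdp1-/-;hTDP1 DT40 cells (400/well) plus compounds, incubated ≥48 hr at 37 °C. Readout CellTiter-Glo luminescence.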
ALOX12 inh: blocks human arachidonate 12S-lipoxygenase; P18054; purified 12hLO, xylenol orange hydroperoxide absorbance; Potency, µM (highest dose often 108 µM), for the others: at the highest dose activity change, negative = inhibition, usual class: inhibitors; actives 1.1% (n = 580,000)
Target sequence (P18054 whole entry, looked up): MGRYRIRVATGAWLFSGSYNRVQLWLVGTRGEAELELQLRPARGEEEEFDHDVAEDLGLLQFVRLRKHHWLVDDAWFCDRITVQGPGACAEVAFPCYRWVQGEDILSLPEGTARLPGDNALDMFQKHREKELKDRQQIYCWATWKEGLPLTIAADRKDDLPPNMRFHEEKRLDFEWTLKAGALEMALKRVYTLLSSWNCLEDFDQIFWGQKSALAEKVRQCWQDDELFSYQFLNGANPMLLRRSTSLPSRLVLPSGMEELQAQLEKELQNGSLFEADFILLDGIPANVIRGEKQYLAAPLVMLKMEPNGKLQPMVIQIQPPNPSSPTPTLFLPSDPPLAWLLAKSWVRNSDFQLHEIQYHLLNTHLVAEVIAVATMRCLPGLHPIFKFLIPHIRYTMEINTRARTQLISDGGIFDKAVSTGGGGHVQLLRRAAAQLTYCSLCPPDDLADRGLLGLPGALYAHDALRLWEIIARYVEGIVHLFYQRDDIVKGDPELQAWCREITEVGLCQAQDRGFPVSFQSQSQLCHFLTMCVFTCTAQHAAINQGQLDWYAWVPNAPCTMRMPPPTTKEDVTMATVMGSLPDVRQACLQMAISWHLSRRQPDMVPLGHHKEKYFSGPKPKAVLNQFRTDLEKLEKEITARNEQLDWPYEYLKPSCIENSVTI
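Purified human 12hLO at 150 nM in 25 mM Hepes, 0.01% Triton X-100, pH 7.0, preincubated 15 min at room temperature with compound. Reaction started with 40 uM arachidonic acid, 30 min at room temperature. Hydroperoxide measured by Fe-xylenol orange, 573/405 nm absorbance ratio.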
RORg inh: inhibitors of mouse ROR gamma transcriptional activity; actives 5.4% (n = 310,000); P51450; Potency, µM (series often up to 53.6 µM), for inactives: top-dose activity change, negative = inhibition, usual class: inhibitors; Drosophila S2 Gal4-RORgamma UAS-luciferase reporter, 20 h; AID 2551; note: nearly all actives have a fitted effect of over 60% in size
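Compounds are pin-transferred onto Drosophila Schneider cells expressing a copper-inducible Gal4–ROR gamma transactivation domain fusion. After 1 hr, copper sulfate is added to 700 uM final; luciferase is read 20 hr later.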
Gal4-VP16 FLuc: inhibits Gal4-VP16 luciferase reporter, ROR gamma counter-screen | Potency, µM (doses to about 53.6 µM), for the others: at the highest dose activity, negative = inhibition, most hits filed as inhibitors | Drosophila S2 Gal4-VP16 UAS-luciferase, luminescence, 20 h | actives 3.5% (n = 310,000);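 note: Gal4-VP16 expression switched on by copper sulfate through the metallothionein promoter; nearly all actives have a fitted effect of over 50% in size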
An asterisk follows results filed as active; ? = inconclusive; . = no result shown; [ ] = dose if it differs, or a comment. This is a sample that favours compounds with a hit; in the whole collection about 15% have one here. Calls come from the whole dose curve; as a rule, active = well fitted curve in the direction sought with a large enough effect; inconclusive = small, poorly fitted or top-dose-only effect, or another doubt; inactive = no such curve, though single readings can be large; an effect the other way counts as inactive or inconclusive. % is set by controls: 0 for no effect and ±100 for the full control effect; potency is the fitted concentration of half-maximal effect.

SMILES	DT40 TDP1 CPT	ELG1 DNA repair	DT40 TDP1 no CPT	ALOX12 inh	RORg inh	Gal4-VP16 FLuc
O=C(CNC(=S)NC(=O)c1ccc(Cl)cc1)c1ccccc1	-6.0%	?	?	?	10µM*	12.6µM*
COc1ccc(O)c(-c2cc(-c3cccs3)[nH]n2)c1	14.6µM*	?	?	?	3.98µM*	?
Cn1cnc2c1c(=O)n(CCCSc1nnc(-c3cccc(Cl)c3)o1)c(=O)n2C	.	.	.	-1.2%	.	.
Cc1ccc(S(=O)(=O)CCC(=O)Nc2nc(-c3ccncc3)cs2)cc1	23.1µM*	-9.7%	18.4µM*	-1.0%	-9.0%	-1.3%
NCCCOCC(F)(F)F	.	.	.	-2.7%	.	.
Cc1ccc(S(=O)(=O)N(C)[C@H]2C[C@H]3c4[nH]c5ccccc5c4CCN3C[C@H]2[C@H](C)O)cc1	20.6µM*	.	?	12.8%	.	.
COc1cccc(CN2CCC(Oc3ccc(-c4noc(C5CC5)n4)cc3)C2)c1 (stereo not drawn)	.	.	.	5.6%	.	.
Cc1ccc(CNS(=O)(=O)c2c(C(=O)N3CCCCCC3)c(C)n(C)c2C)cc1	-9.6%	-3.0%	-0.5%	16.0%	-12.8%	-5.9%
COCCCn1c(C)cc(C(=O)COC(=O)Cc2nn(C)c(=O)c3ccccc23)c1C	.	.	.	7.6%	.	.
CC(C)(C)c1ccc(CC(=O)N2CCC2(C)C(=O)NCc2cccs2)cc1 (stereo not drawn)	11.6µM*	.	10.3µM*	-0.3%	.	.
COc1ccccc1Cc1c(-c2ccco2)nc2c3ccccc3ccn12	23.1µM*	.	16.4µM*	?	.	.
COC[C@H]1CCCN1[C@@H]1[C@H](O)[C@H](CO)O[C@@H]1CNC(=O)Nc1cccc(Cl)c1	.	.	.	9.9%	.	.
Cc1ccc(C(=O)NCCn2c(C)cc3ccccc32)cc1[N+](=O)[O-]	.	.	.	-4.2%	.	.
CC1=C(C(=O)N2CCCCCC2)CC(CC(=O)NC(c2ccccc2)c2ccccc2)C(=O)N1CCC1=CCCCC1 (stereo not drawn)	20.6µM*	.	16.4µM*	-19.1%	.	.
CC(c1ccccc1)N1CCN(C(=O)CCl)CC1 (stereo not drawn)	11.6µM*	-17.6%	18.4µM*	-17.5%	-34.2%	20.7%
Fc1ccc(-c2n[nH]c(=S)n2/N=C/c2c[nH]c3ccccc23)cc1	7.31µM*	?	6.51µM*	?	?	-0.3%
Cc1nc2ccc(NS(=O)(=O)c3ccc(F)c(F)c3F)cc2s1	?	?	?	8.4%	.	.
CC(=O)N1CCC2(CC1)CN(C(=O)Cc1cccc(O)c1)Cc1ccccc1O2	.	.	.	10.9%[6.33 µM]	.	.
CC(=O)c1cc(-c2ccccc2)n(CC(=O)Nc2ccc(C)c(C)c2)c1C	?	-8.0%	11.6µM*	-7.3%	3.1%	-1.4%
COC(=O)Nc1nc2ccc(C(=O)c3ccc(F)cc3)cc2[nH]1	.	.	.	-9.5%[57.4 µM]	6.6%	-14.4%
Cc1ccc(S(=O)(=O)N2CCc3cc(C(=O)Nc4ccc(C(F)(F)F)cc4)ccc32)cc1	?	.	?	9.4%	.	.
CCOc1ccc(C2C=C(c3ccc(C)cc3)Nc3ncnn32)cc1 (stereo not drawn)	.	?	.	.	11.2µM*	-6.0%
Cc1cc(NC(=O)CN2CCN(c3nccs3)CC2)no1	.	.	.	2.5%	.	.
Cc1ccc(OC(C)C(=O)N2CC(=O)Nc3ccccc32)cc1 (stereo not drawn)	-16.5%	18.3µM*	-12.5%	-8.1%	4.1%	-16.4%
Cc1ccc(NC(=O)c2cc(C)nc3ccccc23)cc1	5.5%	-8.5%	-13.3%	0.0%	-2.2%	10.2%
SMILES	DT40 TDP1 CPT	ELG1 DNA repair	DT40 TDP1 no CPT	ALOX12 inh	RORg inh	Gal4-VP16 FLuc
CC(NC(=O)c1[nH]c2ccccc2c1Cl)c1cccc(F)c1 (stereo not drawn)	.	.	.	-9.5%	.	.
Cc1cn(-c2cc(C(=O)Nc3ccc(C)c(NC(=O)C(=O)c4c[nH]c5ccccc45)c3)cc(C(F)(F)F)c2)cn1	8.2µM*	?	7.31µM*	3.2%	28.9%	-10.5%
O=C(O)C(c1c[nH]c2cc(Br)ccc12)N1CCN(Cc2ccc(Cl)cc2Cl)CC1 (stereo not drawn)	.	.	.	39.8µM*	.	.
O=C(Nc1ccc(S(=O)(=O)N2CCCC2)cc1)c1ccc([N+](=O)[O-])cc1	0.9%	9.2µM*	-14.5%	-7.1%	-15.4%	4.3%
Cc1cccc(NS(=O)(=O)c2ccc(C3CCCCC3)cc2)c1	20.6µM*	0.6%	14.6µM*	25.5%	-16.2%	?
O=c1[nH]/c(=C/c2ccc3c(c2)OCO3)c(=O)[nH]/c1=C\c1ccc2c(c1)OCO2	-5.1%	.	-26.9%	.	.	.
CCOc1ccc(NC(=O)CSc2nc3ccsc3c(=O)n2C(C)CC)cc1 (stereo not drawn)	?	.	10.3µM*	-25.8%	.	.
OC[C@@H]1O[C@H](CNC2CCOCC2)[C@H](N2CCCCC2)[C@@H]1O	.	.	.	15.4%[176 µM]	.	.
O=C(NC(=S)NC1C2CC3CC(C2)CC1C3)C12CC3CC(CC(C3)C1)C2 (stereo not drawn)	?	20.1%	14.6µM*	?	1µM*	2.82µM*
C[S+](=O)([O-])N1Cc2ccccc2CC2(CCCN2CC2CCCC2)C1 (stereo not drawn)	.	.	.	0.0%[6.33 µM]	.	.
O=C(CCCOc1ccc(Cl)cc1Cl)Nc1ccccc1C(=O)O	15.4%	?	-16.3%	?	8.1%	-11.7%
CC(C)c1ccc(OCC(=O)N(Cc2ccccc2)c2ccccn2)cc1	23.1µM*	-18.4%	16.4µM*	-14.3%	44.6%	?
N#Cc1cccc(-c2nccc(NCc3cccs3)n2)c1	?	.	?	?	?	15.6%
Cc1[nH][nH]c(=O)c1C(c1ccc(-c2ccc(F)cc2)o1)c1c(C)[nH][nH]c1=O	?	-0.9%	?	?	?	?
Cc1ccc(Oc2nnc(-c3cccs3)c3ccccc23)cc1	?	13.7%	18.4µM*	-1.3%	13.6%	-3.9%
COc1cc(C=O)cc(Br)c1OCc1cccc(C)c1	.	.	.	-0.9%	.	.
CC(NC(=S)NC(C)C1CC2CCC1C2)c1ccccc1 (stereo not drawn)	.	.	.	23.4%	.	.
CCS(=O)(=O)Nc1ccc(C(=O)N[C@H]2C[C@@H](C(=O)OC)N(C)C2)cc1	.	.	.	-0.9%	.	.
Cc1cc(C(=O)Nc2cccc(-c3nc(CNC(=O)c4sc(C)nc4C)c(C)o3)c2)c(C)o1	7.2%[9.04 µM]	.	20.6µM*	?	.	.
CC(=O)Nc1c(-c2ccccc2)nc2cc(C)ccn12	3.0%	?	2.4%	5.3%	1.3%	1.1%
CCn1nc(C(=O)Nc2cccc(S(=O)(=O)N3CCCC3)c2)c2ccccc2c1=O	?	?	?	176.2%	.	.
Cc1ccc(OCC(=O)N(Cc2ccc(Cl)cc2)Cc2ccco2)cc1C	?	.	20.6µM*	?	.	.
Cc1nc(N2CCC(NC(=O)c3ccc4ccccc4n3)CC2)cc(C(F)(F)F)n1	.	.	.	-4.2%	.	.

From PubChem
